Assay results: PubChem BioAssay (NCI)
Compounds without any hit were thinned out: in the full panel of roughly 83,000, 20% have a hit.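 Note: values are percent growth. 100 is the growth of untreated cells, values between 100 and 0 indicate rising inhibition; between -100 and 0 indicates cell death.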 A number with no mark means an inactive call. Calls of active or inactive are those of the source. Rule for the calls: active = growth percent below 10; inactive = the rest.

System: MDA-MB-468 breast
Test: NCI-60 one-dose screen, 48 h (100 = growth as untreated, 0 = no growth, -100 = all killed)
Settings: 10 µM unless noted

Q: NC(=S)N/N=C/c1ccc(OCc2ccccc2)cc1 was tested. Which growth did it give?
A: 47.3%

Q: Which growth does the source give for COC(=O)c1c2c(c(C)[n+]([O-])c1C)C(=O)C(NCc1ccc(Cl)cc1)=CC2=O here?
A: 39.8%

Q: Which growth does the source give for O=C(O)CSCc1nc2ccccc2[nH]1 here?
A: 118%

Q: Which growth does the source give for COc1ccc2c(c1)c(-c1nonc1-c1cn(C)c3ccccc13)cn2C here?
A: 13.9%

Q: How did the growth turn out when CCCCCCCCCCCCCCNc1nc(CO)ncc1-c1ccc(C(F)(F)F)cc1 was run?
A: 98.1%

Q: Which growth does the source give for Cc1cc2nc(CC(=O)c3cccc([N+](=O)[O-])c3)c(=O)[nH]c2cc1C here?
A: 85.1%

Q: CC(=O)Oc1csc(N(C(C)=O)c2cc(C(=O)O)cc(C(=O)O)c2)n1 was tested. Which growth did it give?
A: 95.2%

Q: With O=C1C=Cc2ncccc2C1=O as the compound, how does the growth read?
A: 64.5%

Q: Which growth does the source give for O=C(c1ccccc1)C(Sc1ccccc1)c1ccccc1 (stereo not given) here?
A: 88.7%

Q: With Cc1ccc(/C=C2\COc3ccc(O)cc3C2=O)cc1 as the compound, how does the growth read?
A: 91.4%

Q: For CC1=C[C@@H]2c3c(c(O)c(O)c4oc5cc(O)cc(O)c5c(=O)c34)[C@@H](c3cc(O)c(O)c4oc5cc(O)cc(O)c5c(=O)c34)[C@@H]2C(C)(C)C1, which growth is on record?
A: -19.5% (active)

Q: Which growth does the source give for CC(=O)Nc1cccc(Nc2nc(N[C@H](C)c3ccccc3)c3ccccc3n2)c1 here?
A: 6.66% (active)

Q: For C=C1C(=O)O[C@H]2[C@H]1CC/C(COC(=O)NCc1cc3ccccc3[nH]1)=C\CC[C@@]1(C)O[C@@H]21, which growth is on record?
A: 19.3%

Q: O=C(NCOC(O)C(Cl)(Cl)Cl)NCOC(O)C(Cl)(Cl)Cl (stereo not given) was tested. Which growth did it give?
A: 106%

Q: Which growth does the source give for N=c1ccc2nc3ccc(N)cc3sc-2c1 here?
A: -16.2% (active)
